In PubChem BioAssay AID1159580 (chemical genetic matrix, 2015):
Out of some 5,500 compounds screened, about 2,000 (36%) were called active. Not shown: some 18% with an inconclusive outcome. No stated cut-off is given here; in the data, active means normalized growth mostly below about 0.91 (no sharp cut-off); inconclusive means no clear call, values can overlap the other calls; inactive means mostly above about 0.92. Some of the results follow.

Assay: chemical genetic growth profiling, strain panel (AID 1159580);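 further: tested at 20 µM; growth read once vehicle control cultures reached saturation at 30 °C; 1 = growth at the plate median or of vehicle wells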
Conditions: S. cerevisiae deletion strains, growth OD
[1] = locus YHR030C, strain SLT2, stronger effect = lower value
[2] = locus YHR079C, strain IRE1, stronger effect = lower value
[3] = locus YJL095W, strain BCK1, stronger effect = lower value
[4] = locus YJR066W, strain TOR1, stronger effect = lower value
[5] = locus YLR113W, strain HOG1, stronger effect = lower value
[6] = locus YNL183C, strain NPR1, stronger effect = lower value
[7] = locus YOR231W, strain MKK1, stronger effect = lower value
[8] = locus YPL256C, strain CLN2, stronger effect = lower value

Measured: normalized growth

CC(N)C(=O)NC(Cc1ccccc1)C(=O)O (stereo not given)
inactive: [1] 0.937 | [2] 0.952 | [3] 0.96 | [4] 0.886 | [5] 1.02 | [6] 0.89 | [7] 0.982 | [8] 0.925

O=C1C(=O)N(CN2CCc3c([nH]c4ccccc34)C2C(F)(F)F)c2ccc(F)cc21 (stereo not given)
inactive: locus YAR019C, strain CDC15, stronger effect = lower value 0.978 | locus YBL105C, strain PKC1, stronger effect = lower value 0.983 | locus YBR135W, strain CKS1, stronger effect = lower value 0.982 | locus YBR136W, strain MEC1, stronger effect = lower value 0.974 | locus YBR160W, strain CDC28, stronger effect = lower value 0.962 | locus YDL017W, strain CDC7, stronger effect = lower value 0.983 | locus YDL028C, strain MPS1, stronger effect = lower value 0.975 | locus YDL101C, strain DUN1, stronger effect = lower value 0.988 | locus YDL108W, strain KIN28, stronger effect = lower value 0.973 | locus YDL132W, strain cdc53, stronger effect = lower value 0.972 | locus YDL214C, strain PRR2, stronger effect = lower value 0.841 | locus YDR052C, strain DBF4, stronger effect = lower value 0.991 | locus YDR054C, strain cdc34, stronger effect = lower value 0.974 | locus YDR226W, strain ADK1, stronger effect = lower value 0.98 | locus YDR477W, strain SNF1, stronger effect = lower value 0.86 | locus YER123W, strain YCK3, stronger effect = lower value 0.692 | locus YER133W, strain GLC7, stronger effect = lower value 0.894 | locus YFL009W, strain cdc4, stronger effect = lower value 0.977 | locus YFL029C, strain CAK1, stronger effect = lower value 0.959 | locus YFR003C, strain YPI1, stronger effect = lower value 0.981 | locus YFR019W, strain FAB1, stronger effect = lower value 0.839 | locus YFR028C, strain CDC14, stronger effect = lower value 0.963 | locus YGR040W, strain KSS1, stronger effect = lower value 0.891 | locus YGR052W, strain FMP48, stronger effect = lower value 0.804 | locus YGR092W, strain DBF2, stronger effect = lower value 0.612 | [2] 0.667 | locus YHR082C, strain KSP1, stronger effect = lower value 0.614 | locus YHR205W, strain SCH9, stronger effect = lower value 0.795 | locus YIL147C, strain SLN1, stronger effect = lower value 0.982 | [3] 0.791 | locus YJL128C, strain PBS2, stronger effect = lower value 0.934 | locus YJL157C, strain FAR1, stronger effect = lower value 0.886 | locus YJR016C, strain ILV3, stronger effect = lower value 0.993 | locus YJR066W, strain TOR1 (second series), stronger effect = lower value 0.825 | [4] 0.784 | locus YKL048C, strain ELM1, stronger effect = lower value 0.879 | locus YKL067W, strain YNK1, stronger effect = lower value 0.865 | locus YKL193C, strain SDS22, stronger effect = lower value 0.972 | locus YKL203C, strain TOR2, stronger effect = lower value 0.934 | locus YLR133W, strain CKI1, stronger effect = lower value 0.836 | locus YLR403W, strain SFP1, stronger effect = lower value 0.942 | locus YML070W, strain DAK1, stronger effect = lower value 0.716 | locus YMR001C, strain CDC5, stronger effect = lower value 0.962 | locus YMR205C, strain PFK2 (second series), stronger effect = lower value 0.888 | locus YMR277W, strain FCP1, stronger effect = lower value 0.947 | locus YNL006W, strain LST8, stronger effect = lower value 0.982 | locus YNL020C, strain ARK1, stronger effect = lower value 0.741 | locus YNL161W, strain CBK1, stronger effect = lower value 0.979 | [6] 0.666 | locus YNL207W, strain RIO2, stronger effect = lower value 0.983 | locus YNL222W, strain SSU72, stronger effect = lower value 0.98 | locus YNL307C, strain MCK1 (second series), stronger effect = lower value 0.682 | locus YOL078W, strain AVO1, stronger effect = lower value 0.972 | locus YOL136C, strain PFK27, stronger effect = lower value 0.711 | locus YOR061W, strain CKA2, stronger effect = lower value 0.917 | locus YOR119C, strain RIO1, stronger effect = lower value 0.907 | [7] 0.8 | locus YOR329C, strain SCD5, stronger effect = lower value 0.994 | locus YPL031C, strain PHO85, stronger effect = lower value 0.82 | locus YPL153C, strain RAD53, stronger effect = lower value 0.74 | locus YPL204W, strain HRR25, stronger effect = lower value 0.798 | locus YPL209C, strain IPL1, stronger effect = lower value 0.987 | locus YPR025C, strain CCL1, stronger effect = lower value 0.993 | locus YPR106W, strain ISR1, stronger effect = lower value 0.978 | locus YPR111W, strain DBF20, stronger effect = lower value 0.969 | strain NNK1, stronger effect = lower value 0.981 | strain TSCII, stronger effect = lower value 0.958
active: [1] 0.329 | locus YKL101W, strain HSL1, stronger effect = lower value 0.711 | [5] 0.726 | [8] 0.471

C[N+](C)(C)CCCCCCCCCC[N+](C)(C)C
inactive: locus YAL013W, strain DEP1, stronger effect = lower value 1 | locus YAL040C, strain CLN3, stronger effect = lower value 1 | locus YCL061C, strain MRC1 (second series), stronger effect = lower value 1 | locus YDR150W, strain NUM1, stronger effect = lower value 0.989 | locus YDR363W, strain ESC2, stronger effect = lower value 1.02 | locus YER002W, strain NOP16, stronger effect = lower value 0.995 | locus YGR229C, strain SMI1, stronger effect = lower value 1.04 | [1] 0.973 | [2] 1.01 | [3] 1 | [4] 0.963 | [5] 1.01 | locus YMR307W, strain GAS1, stronger effect = lower value 0.998 | locus YNL175C, strain NOP13, stronger effect = lower value 1.01 | [6] 0.948 | locus YNL197C, strain WHI3, stronger effect = lower value 1.03 | locus YNL224C, strain SQS1, stronger effect = lower value 0.983 | locus YOR083W, strain WHI5 (second series), stronger effect = lower value 0.95 | [7] 0.995 | locus YPL055C, strain LGE1, stronger effect = lower value 1.02 | [8] 1.12
